# Publication PMC5540273 (PLoS ONE, 2017)
# Tested on: PFTAIRE2
# Conditions: concentration: 1 μM, replicates: in singlicate; n = 1
# 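Also: KINOMEscan kinase panel screen.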
row,SMILES,%Inh
1,COc1cc2ncn(-c3cc(OCC4CCCO4)c(C(N)=O)s3)c2cc1OC (centres unmarked) [GSK204607],1%
2,COc1ccccc1-c1ccc2c(NC(=O)C3CC3)n[nH]c2n1 [SB-711239],9%
3,Cc1cccc(-c2cc(Nc3ccncc3)c3ccccc3n2)n1 [GSK223675],27%
4,COc1ccc(Nc2nccc(-c3cccc(NC(=O)c4cc5cc(F)ccc5[nH]4)c3)n2)cc1 [GSK1229782],30%
5,COc1ccc(Nc2nccc(NCCNC(=O)Nc3ccccc3F)n2)cc1 [GSK1379901],3%
6,NC(=O)c1nnc2ccccc2c1N,14%
7,CC(C)(C)c1ccc(C(=O)Nc2cn3cc(Cl)ccc3n2)cc1,0%
8,COc1cccc(NC(=O)NC2CCN(c3ccnc(Nc4ccc(F)cc4)n3)C2)c1 (centres unmarked) [GSK1379721],28%
9,Cc1ccc(-c2cc(-c3c[nH]nc3-c3ccccn3)ccn2)cc1 [GW684088],0%
10,Cc1cc(N2Cc3ccccc3C2)nc(Nc2ccc(S(=O)(=O)N3CCOCC3)cc2)n1.Cl [GSK1669917],0%
11,CC(C)(C)c1ccc(C(=O)Nc2cn3cc(-c4cccnc4)ccc3n2)cc1,2%
12,Cc1ccccc1-n1cnc2c(N)ncnc21 [SKF-97510],0%
13,Fc1cccc(COc2nnc(-c3ccc4c(c3)CCO4)o2)c1,7%
14,Cc1ccc(C(=O)Nc2ccc(Nc3ccnc4cc(-c5ccccn5)ccc34)cc2O)cc1.Cl [GW440146],26%
15,CS(=O)(=O)c1ccc(-c2c(-c3ncn[nH]3)sc(N3CCOCC3)c2C#N)cc1,0%
16,COc1cc2nccc(Nc3ccc(NC(=O)c4ccc(C)cc4)c(O)c3)c2cc1OC.Cl [GW440132],26%
17,COC(=O)c1c(-c2ccccc2)c2cc(OC)ccc2c(=O)n1Cc1ccccc1,10%

row,SMILES,%Inh
1,O=C(O)COc1ncnc2cc(-c3ccc4[nH]ncc4c3)sc12,0%
2,COc1ccc(C2=C(Nc3cccc(C(=O)O)c3)C(=O)NC2=O)cc1 [SB-390765],24%
3,CCn1c(-c2ccccn2)nc2cnccc21 [SB-736398],0%
4,Cn1ccc2ncnc(Oc3ccc(Nc4nc5ccccc5[nH]4)cc3)c21,7%
5,O=C(Nc1n[nH]c2cc(-c3cccc(F)c3F)ccc12)C1CC1 [SB-733894],0%
6,Clc1cc(Cl)cc(Nc2ccnc(Nc3cc(Cl)cc(Cl)c3)n2)c1 [GSK175726],2%
7,Cc1cccc(-c2nc(Nc3ccncc3)c3ccccc3n2)n1 [GW855857],0%
8,CCCc1ccc(S(=O)(=O)NC2CCN(c3ccnc(Nc4ccc(F)cc4)n3)C2)cc1 (centres unmarked) [GSK1379715],0%
9,COc1ccc(CNC(=O)NC2CCN(c3ccnc(Nc4cc(OC)c(OC)c(OC)c4)n3)C2)cc1 (centres unmarked) [GSK1379748],9%
10,Cc1c(O)cccc1Nc1ccnc2ccc(C(F)(F)F)cc12.Cl [GW466413],0%
11,Cc1c(Cn2ccn3c(=O)cc(N4CCOCC4)nc23)cccc1C(F)(F)F [GSK2289044],17%
12,COC(=O)c1c(-c2ccccc2)c2cc(C(=O)O)ccc2c(=O)n1Cc1ccccc1,0%
13,Cl.c1ccc(-c2n[nH]cc2-c2ccnc(-c3ccc(CN4CCOCC4)cc3)c2)nc1 [GW776245],19%
14,Cc1cc(NCC(c2ccccc2)c2ccccc2)nc(NCc2ccc(C(F)(F)F)cc2)n1 [GW497681],13%
15,COc1cccc(-c2cc(-c3c[nH]nc3-c3ccccn3)ccn2)c1 [GW680338],10%
16,O=C(Nc1ccccc1)Nc1cccc(Oc2ccc3nccn3n2)c1,57%
17,Nc1ncnc2[nH]c(-c3ccccc3)nc12 [AH5015],6%

# Tested on: T1, PFTK1
# T1 construct: gene CDK14
# Conditions: concentration: 1 μM, replicates: in singlicate; n = 1
row,SMILES,%Inh
1,COc1cc2ncn(-c3cc(OCC4CCCO4)c(C(N)=O)s3)c2cc1OC (centres unmarked) [GSK204607],24%
2,COc1ccccc1-c1ccc2c(NC(=O)C3CC3)n[nH]c2n1 [SB-711239],2%
3,Cc1cccc(-c2cc(Nc3ccncc3)c3ccccc3n2)n1 [GSK223675],16%
4,COc1ccc(Nc2nccc(-c3cccc(NC(=O)c4cc5cc(F)ccc5[nH]4)c3)n2)cc1 [GSK1229782],24%
5,COc1ccc(Nc2nccc(NCCNC(=O)Nc3ccccc3F)n2)cc1 [GSK1379901],26%
6,NC(=O)c1nnc2ccccc2c1N,5%
7,CC(C)(C)c1ccc(C(=O)Nc2cn3cc(Cl)ccc3n2)cc1,0%
8,COc1cccc(NC(=O)NC2CCN(c3ccnc(Nc4ccc(F)cc4)n3)C2)c1 (centres unmarked) [GSK1379721],0%
9,Cc1ccc(-c2cc(-c3c[nH]nc3-c3ccccn3)ccn2)cc1 [GW684088],32%
10,Cc1cc(N2Cc3ccccc3C2)nc(Nc2ccc(S(=O)(=O)N3CCOCC3)cc2)n1.Cl [GSK1669917],23%
11,CC(C)(C)c1ccc(C(=O)Nc2cn3cc(-c4cccnc4)ccc3n2)cc1,22%
12,Cc1ccccc1-n1cnc2c(N)ncnc21 [SKF-97510],0%
13,Fc1cccc(COc2nnc(-c3ccc4c(c3)CCO4)o2)c1,2%
14,Cc1ccc(C(=O)Nc2ccc(Nc3ccnc4cc(-c5ccccn5)ccc34)cc2O)cc1.Cl [GW440146],18%
15,CS(=O)(=O)c1ccc(-c2c(-c3ncn[nH]3)sc(N3CCOCC3)c2C#N)cc1,13%
16,COc1cc2nccc(Nc3ccc(NC(=O)c4ccc(C)cc4)c(O)c3)c2cc1OC.Cl [GW440132],85%
17,COC(=O)c1c(-c2ccccc2)c2cc(OC)ccc2c(=O)n1Cc1ccccc1,6%

row,SMILES,%Inh
1,O=C(O)COc1ncnc2cc(-c3ccc4[nH]ncc4c3)sc12,12%
2,COc1ccc(C2=C(Nc3cccc(C(=O)O)c3)C(=O)NC2=O)cc1 [SB-390765],6%
3,CCn1c(-c2ccccn2)nc2cnccc21 [SB-736398],16%
4,Cn1ccc2ncnc(Oc3ccc(Nc4nc5ccccc5[nH]4)cc3)c21,0%
5,O=C(Nc1n[nH]c2cc(-c3cccc(F)c3F)ccc12)C1CC1 [SB-733894],0%
6,Clc1cc(Cl)cc(Nc2ccnc(Nc3cc(Cl)cc(Cl)c3)n2)c1 [GSK175726],0%
7,Cc1cccc(-c2nc(Nc3ccncc3)c3ccccc3n2)n1 [GW855857],0%
8,CCCc1ccc(S(=O)(=O)NC2CCN(c3ccnc(Nc4ccc(F)cc4)n3)C2)cc1 (centres unmarked) [GSK1379715],1%
9,COc1ccc(CNC(=O)NC2CCN(c3ccnc(Nc4cc(OC)c(OC)c(OC)c4)n3)C2)cc1 (centres unmarked) [GSK1379748],0%
10,Cc1c(O)cccc1Nc1ccnc2ccc(C(F)(F)F)cc12.Cl [GW466413],0%
11,Cc1c(Cn2ccn3c(=O)cc(N4CCOCC4)nc23)cccc1C(F)(F)F [GSK2289044],13%
12,COC(=O)c1c(-c2ccccc2)c2cc(C(=O)O)ccc2c(=O)n1Cc1ccccc1,0%
13,Cl.c1ccc(-c2n[nH]cc2-c2ccnc(-c3ccc(CN4CCOCC4)cc3)c2)nc1 [GW776245],0%
14,Cc1cc(NCC(c2ccccc2)c2ccccc2)nc(NCc2ccc(C(F)(F)F)cc2)n1 [GW497681],18%
15,COc1cccc(-c2cc(-c3c[nH]nc3-c3ccccn3)ccn2)c1 [GW680338],1%
16,O=C(Nc1ccccc1)Nc1cccc(Oc2ccc3nccn3n2)c1,0%
17,Nc1ncnc2[nH]c(-c3ccccc3)nc12 [AH5015],11%
